Shown are actives, neighbours in structure and some others; about 19% of the full set was active somewhere.
TDP1 block – qHTS Assay for Inhibitors of Tyrosyl-DNA Phosphodiesterase (TDP1); Tyrosyl-DNA phosphodiesterase 1 (Homo sapiens), Q9NUW8; recombinant TDP1, AlphaScreen DNA substrate cleavage; Potency, µM (doses to about 130 µM), actives largely listed as inhibitors; 350,000 compounds, 0.28% hits; note: nearly all actives have a fitted effect of over 40% in size
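Here, a 5' biotin and 3' phosphotyrosine-FITC DNA oligonucleotide reports Tdp1 activity: intact substrate bridges AlphaScreen beads, while cleavage leaves a 3' phosphate and drops signal. All incubations at room temperature.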
DT40 TDP1 no CPT – qHTS for Inhibitors of human tyrosyl-DNA phosphodiesterase 1 (TDP1): qHTS in cells in absence of CPT; DT40 Tdp1-/- hTDP1 cells, no CPT, ATP luminescence, 48 h; Potency, µM (top dose mostly 46.2 µM), hits mostly inhibitors; 420,000 compounds, 15% hits; AID 686978, 2013; note: nearly all actives have a fitted effect of over 55% in size
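Growth kinetics read by CellTiter-Glo luminescence after ≥48 hr at 37 °C. Cells: DT40 Tdp1-/- stably carrying human TDP1, 400 per well, compound exposure in the absence of CPT (DMSO vehicle).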
RORg inh – qHTS for inhibitors of ROR gamma transcriptional activity. Drosophila S2 Gal4-RORgamma UAS-luciferase reporter, 20 h. Potency, µM (top dose mostly 53.6 µM), hits mostly inhibitors. 310,000 compounds, 5.4% hits. AID 2551, 2010; note: nearly all actives have a fitted effect of over 60% in size
Target sequence (P51450 whole entry, looked up, the tested form may be a part): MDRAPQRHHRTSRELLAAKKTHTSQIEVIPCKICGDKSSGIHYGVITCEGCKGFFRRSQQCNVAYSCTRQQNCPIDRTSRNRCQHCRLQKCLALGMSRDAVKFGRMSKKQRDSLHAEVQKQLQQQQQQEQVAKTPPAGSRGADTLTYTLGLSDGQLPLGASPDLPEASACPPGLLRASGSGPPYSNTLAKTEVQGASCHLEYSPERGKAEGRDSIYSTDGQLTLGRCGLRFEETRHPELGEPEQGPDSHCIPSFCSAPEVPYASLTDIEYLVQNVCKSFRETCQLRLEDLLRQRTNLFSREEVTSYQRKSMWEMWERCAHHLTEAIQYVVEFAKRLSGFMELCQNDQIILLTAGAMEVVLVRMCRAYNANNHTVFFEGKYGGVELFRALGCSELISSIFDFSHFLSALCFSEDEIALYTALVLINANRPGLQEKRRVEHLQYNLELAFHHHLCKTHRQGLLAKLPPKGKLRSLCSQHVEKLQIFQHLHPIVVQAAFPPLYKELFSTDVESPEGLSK
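Stable Schneider cell line, Gal4 DNA-binding domain fused to ROR gamma, UAS-luciferase. Cmpd 1 hr RT → CuSO4 700 uM final → 20 hr RT → luciferase reagent 10 min → luminescence.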
TDP1 cell CPT – qHTS for Inhibitors of human tyrosyl-DNA phosphodiesterase 1 (TDP1): qHTS in cells in presence of CPT; chicken DT40 Tdp1-/-;hTDP1 cells + 20 nM CPT, ATP luminescence, 48 h; Potency, µM (top dose mostly 46.2 µM), hits mostly inhibitors; 420,000 compounds, 12% hits; note: nearly all actives have a fitted effect of over 55% in size
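Chicken DT40 Tdp1-/- cells stably complemented with human TDP1 were seeded at 400 cells/well in medium containing 20 nM camptothecin, exposed to pin-transferred compounds, and grown at 37 °C for at least 48 hr. Viability was read as ATP luminescence.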
Gal4-VP16 FLuc – VP16 counterscreen qHTS for inhibitors of ROR gamma transcriptional activity | 310,000 compounds, 3.5% hits | Potency, µM (doses to about 53.6 µM), most hits filed as inhibitors | Drosophila S2 Gal4-VP16 UAS-luciferase, luminescence, 20 h | AID 2546, 2010;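 note: Gal4-VP16 expression switched on by copper sulfate through the metallothionein promoter; nearly all actives have a fitted effect of over 50% in size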
Large screens that a line does not name were inactive. Calls come from the whole dose curve; as a rule, active = well fitted curve in the direction sought with a large enough effect; inconclusive = small, poorly fitted or top-dose-only effect, or another doubt; inactive = no such curve, though single readings can be large; an effect the other way counts as inactive or inconclusive.

O=C(CCl)NNC(=O)c1c(O)c2ccccc2[nH]c1=O	DT40 TDP1 no CPT 5.17µM, TDP1 cell CPT 4.61µM
COc1ccc(CCN2C(=O)c3[nH]nc(-c4ccccc4O)c3C2c2ccccc2)cc1 (configuration not stated)	DT40 TDP1 no CPT 5.8µM, TDP1 cell CPT 5.2µM (no result: RORg inh, Gal4-VP16 FLuc)
CC(CN(C)Cc1nc(Cc2cccc(C(F)(F)F)c2)no1)CN1CCCC1 (configuration not stated)	DT40 TDP1 no CPT 23µM, TDP1 cell CPT 21µM
COc1ccccc1CNC(=O)CCS(=O)(=O)c1ccc2c(c1)CC(C)N2C(=O)C1CC1 (configuration not stated)	DT40 TDP1 no CPT 23µM, TDP1 cell CPT 21µM
CCn1c2ccccc2c2cc(CN3CCN(S(=O)(=O)Cc4ccccc4)CC3)ccc21	DT40 TDP1 no CPT 15µM, TDP1 cell CPT inconclusive
CCNC(=O)C1(C)CCCN(C(=O)c2ccc(F)c(C)c2)C1 (configuration not stated)	none (no result: TDP1 block, RORg inh, Gal4-VP16 FLuc)
COc1ccc2[nH]c(C)c(CCN(Cc3cccs3)C(=S)Nc3ccc(F)cc3)c2c1	DT40 TDP1 no CPT inconclusive, TDP1 cell CPT inconclusive
O=C(CCCSc1nc2ccccc2[nH]1)N1CCN(c2ccccc2)CC1	DT40 TDP1 no CPT inconclusive, TDP1 cell CPT inconclusive
COc1cc2c(c(O)c1OC)-c1c(cc(OC)c(OC)c1O)[C@@H](OC(=O)c1ccccc1)[C@@](C)(O)[C@@H](C)[C@@H]2OC(C)=O	none (no result: DT40 TDP1 no CPT, TDP1 cell CPT)
CC1CCC/C(=C\Nc2ccccc2C(=O)O)C1=O (configuration not stated)	TDP1 cell CPT inconclusive
CCOC(=O)c1cc(-c2ccc(N3CCOCC3)cc2)nn1-c1ccccc1	DT40 TDP1 no CPT 12µM, TDP1 cell CPT 21µM
Oc1ccc(Nc2nc(-c3ccc(O)cc3)cs2)cc1	DT40 TDP1 no CPT 5.01µM, TDP1 cell CPT 11.2µM
CCOc1ccccc1NC(=O)CCc1c(C)nn(-c2ccc(N3CCCCC3)nn2)c1C	DT40 TDP1 no CPT 16µM, TDP1 cell CPT 23µM
COC(=O)C1CCN(C(=O)COC(=O)Cc2c[nH]c3ccccc23)CC1	none
C=CCN1C=C2C(=O)C(C)(OC(=O)c3ccc(OC)cc3)C(=O)C(c3ccco3)=C2C=C1CCCC (configuration not stated)	TDP1 cell CPT 13µM
O=C(Nc1ccc(S(=O)(=O)N2CCOCC2)cc1)c1cc(-c2ccccc2O)n[nH]1	none (no result: TDP1 block)
CSc1ncc(CN2CCCC(C(=O)Nc3ccc(-c4ccco4)cc3)C2)cn1 (configuration not stated)	DT40 TDP1 no CPT inconclusive, TDP1 cell CPT inconclusive
COc1ccc2[nH]cc(CCNc3ncncc3-c3cccc(C#N)c3)c2c1	DT40 TDP1 no CPT inconclusive, RORg inh inconclusive, TDP1 cell CPT 0.0046µM (no result: TDP1 block)
CCOC(=O)c1cc(-c2ccc(N3CCOCC3)cc2)nn1-c1ccccc1C(=O)O	TDP1 block 1.6µM
CC(=O)Nc1ccc(OCCOCCOc2ccc(NC(C)=O)cc2)cc1	none
CCCN1Cc2cccc(C(=O)NC(CC(=O)OCC)c3ccc(C)cc3)c2C1=O (configuration not stated)	none
O=C(NC1CCCN(Cc2ccc(Cl)cc2)C1)c1ccnc(Cl)c1 (configuration not stated)	DT40 TDP1 no CPT inconclusive (no result: TDP1 block)
CCc1ccccc1NC(=O)Cn1c(=O)oc2ccccc21	DT40 TDP1 no CPT 0.46µM, TDP1 cell CPT 2.3µM (no result: RORg inh, Gal4-VP16 FLuc)
O=C(Nc1ccc(-c2nc3cccnc3s2)cc1)c1ccc(Br)o1	DT40 TDP1 no CPT 8.2µM, TDP1 cell CPT 12µM
COc1ccccc1CNC(=O)CN1C(=O)CCc2cc(S(=O)(=O)N3CCCCC3)ccc21	DT40 TDP1 no CPT inconclusive, TDP1 cell CPT inconclusive (no result: RORg inh, Gal4-VP16 FLuc)
Cc1ccc(NC(=O)C2CCCN2S(=O)(=O)c2ccc3c(c2)CCCC(=O)N3)cc1C (configuration not stated)	DT40 TDP1 no CPT 20.6µM, TDP1 cell CPT inconclusive (no result: RORg inh, Gal4-VP16 FLuc)
CCOC(=O)C1CCCN(C(=O)c2ccc3c(c2)N(Cc2ccccc2F)C(=O)c2ccccc2S3=O)C1 (configuration not stated)	DT40 TDP1 no CPT 16µM, TDP1 cell CPT inconclusive (no result: RORg inh, Gal4-VP16 FLuc)
Cc1cccc(N(C)S(=O)(=O)c2ccc3c(c2)NC(=O)CC(=O)N3)c1	none
OC[C@@H]1CN(Cc2ccc(-c3ccccc3)cc2)C[C@H](n2cnc3c(NC4CCC4)ncnc32)O1	DT40 TDP1 no CPT 4.11µM, TDP1 cell CPT 4.11µM (no result: TDP1 block, RORg inh, Gal4-VP16 FLuc)
COc1ccc(-c2cc(C)no2)cc1S(=O)(=O)N(C)c1ccc(C)cc1	DT40 TDP1 no CPT 9.2µM, TDP1 cell CPT 10.3µM
COc1ccc(C(=O)C(CN2CCOCC2)c2ccccc2)cc1 (configuration not stated)	DT40 TDP1 no CPT 3.3µM, RORg inh 13µM, TDP1 cell CPT 2.9µM, Gal4-VP16 FLuc inconclusive
CCCS(=O)(=O)Nc1cccc(-c2ccc3nnc(C)n3n2)c1	DT40 TDP1 no CPT inconclusive, RORg inh inconclusive, TDP1 cell CPT inconclusive
CCOc1ccc(CCNc2nc3ccccc3n3cnnc23)cc1OCC	DT40 TDP1 no CPT 18µM, TDP1 cell CPT inconclusive (no result: TDP1 block)
CC1Cc2cc(S(=O)(=O)CCC(=O)Nc3ccc(F)cc3)ccc2N1C(=O)C1CC1 (configuration not stated)	DT40 TDP1 no CPT inconclusive, TDP1 cell CPT inconclusive (no result: RORg inh, Gal4-VP16 FLuc)
COc1ccccc1NC(=O)c1ccc2nsnc2c1	none (no result: TDP1 block)
O=C(Nc1cccc(Cl)c1Cl)c1cc(S(=O)(=O)NCCc2ccccc2)ccc1F	DT40 TDP1 no CPT inconclusive, RORg inh 5µM, TDP1 cell CPT inconclusive
COC(=O)C1CCN(C(=O)/C=C/c2ccccc2)CC1	none
COc1ccc2[nH]c(C)c(CCN(Cc3cccs3)C(=S)Nc3ccccc3)c2c1	DT40 TDP1 no CPT inconclusive, RORg inh 1.78µM, TDP1 cell CPT inconclusive

From PubChem BioAssay
